Consider 49 molecules from ChEMBL document CHEMBL4808148, “HDAC6 screening dataset using tau-based substrate in an enzymatic assay yields selective inhibitors and activators” (2021).

The assay has as its target T1, Protein deacetylase HDAC6 (Homo sapiens) (UniProt Q9UBN7).
T1 sequence (whole entry): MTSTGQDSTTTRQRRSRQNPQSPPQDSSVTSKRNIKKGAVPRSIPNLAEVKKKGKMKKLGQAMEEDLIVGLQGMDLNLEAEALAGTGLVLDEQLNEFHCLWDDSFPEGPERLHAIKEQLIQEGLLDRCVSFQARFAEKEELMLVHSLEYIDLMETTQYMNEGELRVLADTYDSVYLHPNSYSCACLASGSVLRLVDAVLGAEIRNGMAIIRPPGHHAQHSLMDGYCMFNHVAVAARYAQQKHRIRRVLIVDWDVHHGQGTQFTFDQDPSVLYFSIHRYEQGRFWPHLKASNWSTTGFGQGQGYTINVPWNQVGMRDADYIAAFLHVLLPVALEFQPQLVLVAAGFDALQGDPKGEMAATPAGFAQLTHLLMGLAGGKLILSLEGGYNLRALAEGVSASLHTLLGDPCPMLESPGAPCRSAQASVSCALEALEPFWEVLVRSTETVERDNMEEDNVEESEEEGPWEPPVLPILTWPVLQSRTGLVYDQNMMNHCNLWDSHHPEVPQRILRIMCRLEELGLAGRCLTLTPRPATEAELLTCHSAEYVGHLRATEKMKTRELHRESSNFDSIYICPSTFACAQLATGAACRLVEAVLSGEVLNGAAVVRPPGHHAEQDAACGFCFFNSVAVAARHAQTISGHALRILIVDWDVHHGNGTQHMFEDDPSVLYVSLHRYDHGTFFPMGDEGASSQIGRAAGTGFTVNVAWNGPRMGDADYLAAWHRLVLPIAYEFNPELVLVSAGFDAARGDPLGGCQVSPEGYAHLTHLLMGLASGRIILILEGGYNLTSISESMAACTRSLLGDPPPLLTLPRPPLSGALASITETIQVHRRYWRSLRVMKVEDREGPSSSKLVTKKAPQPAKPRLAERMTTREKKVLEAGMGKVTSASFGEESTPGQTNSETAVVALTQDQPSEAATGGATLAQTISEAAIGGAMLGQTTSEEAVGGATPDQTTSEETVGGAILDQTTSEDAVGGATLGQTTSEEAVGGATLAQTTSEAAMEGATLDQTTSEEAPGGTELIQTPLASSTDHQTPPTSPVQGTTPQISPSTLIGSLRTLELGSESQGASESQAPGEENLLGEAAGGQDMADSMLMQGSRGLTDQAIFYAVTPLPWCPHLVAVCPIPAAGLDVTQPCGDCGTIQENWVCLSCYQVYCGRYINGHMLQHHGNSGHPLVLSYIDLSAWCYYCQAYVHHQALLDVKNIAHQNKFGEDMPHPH
The conditions noted are these: at 10 µM.

The structures appear in SMILES notation. The campaign covered roughly 5,600 compounds. About 390 (7%) showed an effect of 50% or more. The sample as a whole holds a higher share of strong results than the screen did.

`O=C(O)C1=CC(O)C(O)[C@H](O)C1` (some centres undefined): the inhibition (usually the relative decrease from the control value, in per cent) is 11.8%.

With `COc1ccc(C(=O)c2ccccc2O)c(O)c1`, the inhibition was 8.93%.

As for `O=C(O)C[C@H](O)C[C@H](O)CCc1c(C2CC2)nc2ccccc2c1-c1ccc(F)cc1`, the inhibition came to 26%.

As to `CC(=O)NC[C@H]1CN(c2ccc(N3CCSCC3)c(F)c2)C(=O)O1`, the inhibition is 9.47%.

For `O=C(/C=C/c1c(C(=O)O)[nH]c2cc(Cl)cc(Cl)c12)Nc1ccccc1`, the inhibition amounted to 27.4%.

`CCS(=O)(=O)c1cccc(-c2cc(C(=O)NC3CCN(C)CC3)c(C)c3[nH]c4ncc(C)cc4c23)c1`: the inhibition was 12.4%.

`CCOC(=O)c1cc2ccc(O)cc2oc1=O`: the inhibition is 55.9%.

With `O=c1cc(N2CCOCC2)oc2c(-c3ccccc3)cccc12`, the inhibition is 1.23%.

With `NC(=O)OCC(O)COc1ccc(Cl)cc1` (centres undefined), the inhibition was 47.1%.

In the case of `CCCC1C(=O)N2C(N(C)C)=Nc3ccc(C)cc3N2C1=O` (centres undefined), the inhibition is 67.9%.

For the molecule `O=C(O)CCCN1C(=O)c2cccc3cccc(c23)C1=O`, the inhibition stood at -3.55%.

In the case of `C[C@@H]1CC(=O)c2c(ccc3c2C(=O)c2cccc(O)c2C3=O)C1`, the inhibition is 113%.

Regarding `CN1CCc2c(c3ccccc3n2Cc2ccc(C(=O)NO)cc2)C1`, the inhibition is 101%.

Take `CC(C)Oc1ccc2c(=O)c3cc(C(=O)O)ccc3oc2c1`: the inhibition was found to be 87.4%.

In the case of `Clc1ccc2c(c1)N=C(N1CCNCC1)c1ccccc1N2`, the inhibition was 0.45%.

On to `CC(C)(C)c1cc(C(=O)/C=C/c2ccc(C(=O)O)cc2)cc(C(C)(C)C)c1`, for which the inhibition was 35.2%.

With `CSc1ccc(C(=O)/C=C/c2cc(C)c(OC(C)(C)C(=O)O)c(C)c2)cc1`, the inhibition came to -7.51%.

Turning to `C[C@H](NC(=O)Cc1cc(F)cc(F)c1)C(=O)N[C@H](C(=O)OC(C)(C)C)c1ccccc1`, the inhibition was 17.3%.

As for `CN(C)CCN1C(=O)c2cccc3cc(N)cc(c23)C1=O`, the inhibition came out at 24.8%.

On to `Nc1[nH]cnc2ncnc1-2`, for which the inhibition is -1.89%.

Turning to `c1ccc(N2CCN(Cc3nc4ccccc4[nH]3)CC2)nc1`, the inhibition is 20.5%.

Consider `O=C(Nc1cccc2c(=O)cc(-c3nnn[nH]3)oc12)c1ccc(OCCCCc2ccccc2)cc1`, for which the inhibition was 9.45%.

As to `CCOC(=O)c1c(C)n(C)c2ccc(O)cc12`, the inhibition is 60.5%.

In the case of `COC(=O)[C@H](NC(=O)c1cc(-c2ccccc2)nc2ccccc12)c1ccccc1`, the inhibition was found to be 30.8%.

With `O=c1[nH]c2cc(C(F)(F)F)c(N3CCOCC3)cc2n(CP(=O)(O)O)c1=O`, the inhibition is 1.79%.

For `CC(C)c1ccc2oc3nc(N)c(C(=O)O)cc3c(=O)c2c1`, the inhibition was 98.2%.

Turning to `CCn1c(=O)/c(=C2\Sc3ccccc3N2C)s/c1=C\c1cccc[n+]1CC`, the inhibition came to 3.58%.

In the case of `O=C(Nc1c[nH]nc1-c1nc2ccc(CN3CCOCC3)cc2[nH]1)NC1CC1`, the inhibition came out at 32.3%.

As for `NC(=O)C1=CN([C@@H]2O[C@H](COP(=O)(O)OP(=O)(O)OC[C@H]3O[C@@H](n4cnc5c(N)ncnc54)[C@H](OP(=O)(O)O)[C@@H]3O)[C@@H](O)[C@H]2O)C=CC1`, the inhibition worked out at 28.1%.

As to `CCC(C)(C)c1ccc(CC(C)CN2C[C@@H](C)O[C@@H](C)C2)cc1` (some centres undefined), the inhibition is -1.12%.

For the molecule `CC(CCCCC(=O)Nc1ccc(C(F)(F)F)cc1)NCCc1c[nH]cn1` (centres undefined), the inhibition was 3.94%.

Turning to `N#CN=C(NCCCCCCOc1ccc(Cl)cc1)Nc1ccncc1`, the inhibition came out at -6.3%.

In the case of `C=Cc1cc(O)cc2nc(-c3ccc(O)c(F)c3)oc12`, the inhibition was -4.14%.

In the case of `COc1cc(NS(C)(=O)=O)ccc1Nc1c2ccccc2nc2ccccc12`, the inhibition is 76.6%.

For `CCOC(=O)c1ncc2[nH]c3cccc(OC(C)C)c3c2c1C`, the inhibition is -0.9%.

Take `CC(C)c1ccc(CC(=O)N2CCC[C@@H](c3cccc(OC(C)(C)C(=O)O)c3)C2)cc1`: the inhibition is 24.2%.

Take `Oc1ccc2ccccc2c1Cc1c(O)ccc2ccccc12`: the inhibition turned out to be 25.7%.

On to `CC(=O)/N=c1/sc(S(N)(=O)=O)nn1C`, for which the inhibition was -2.26%.

Consider `Cc1csc(S(=O)(=O)N(CC(C)C)c2cc3c(cc2OCc2ccc(C(=O)O)cc2)CCC3)n1`, for which the inhibition came to 1.78%.

As for `Cc1ccc(-n2nc(C(C)(C)C)cc2NC(=O)Nc2ccc(OCCN3CCOCC3)c3ccccc23)cc1`, the inhibition came to 71.1%.

`Cc1c(OCc2cccc(-c3ccc(C(=O)O)cc3)c2)cc2c(c1C)C(=O)C(C1CCCC1)C2` (centres undefined): the inhibition worked out at -0.56%.

As for `Cc1cnc(NC(=O)Nc2cc(Br)c(C)cc2OC[C@@H]2CNCCO2)cn1`, the inhibition was -8.01%.

On to `CCCCNc1nc(N)c2[nH]c(=O)n(Cc3ccc(OCCN(C)C)nc3)c2n1`, for which the inhibition worked out at -9.47%.

Consider `O=C(/C=C/c1ccccc1)NCCO`, for which the inhibition amounted to 81.5%.

Take `CCCCOC(=O)c1ccc(N)cc1`: the inhibition was found to be 44.5%.

Turning to `N/C(=N\C(=O)c1nc(Cl)c(N)nc1N)NCc1ccccc1`, the inhibition was 25.2%.

Take `C=CCN1CCN(c2nc3ccccc3nc2C#N)CC1`: the inhibition is 32.5%.

Take `CN([C@@H](Cc1ccc(OS(=O)(=O)c2cccc3cnccc23)cc1)C(=O)N1CCN(c2ccccc2)CC1)S(=O)(=O)c1cccc2cnccc12`: the inhibition stood at -4.11%.

On to `CC(C)(COP(=O)(O)OP(=O)(O)OC[C@H]1O[C@@H](n2cnc3c(N)ncnc32)[C@H](O)[C@@H]1OP(=O)(O)O)[C@@H](O)C(=O)NCCC(=O)NCCS`, for which the inhibition was 15.2%.
